Reference: PMC5540273 (PLoS ONE, 2017)

Legend:
Conditions in all cases: concentration: 1 μM, replicates: in singlicate; n = 1
[1] = test system: CDKL5
[2] = test system: CHEK1
[3] = test system: CHEK2
[4] = test system: CIT
[5] = test system: CLK1
[6] = test system: CLK2
[7] = test system: CLK3
[8] = test system: CLK4
[9] = test system: CSF1R-autoinhibited
[10] = test system: CSF1R
[11] = test system: CSK
[12] = test system: CSNK1A1L
[13] = test system: CSNK1A1
[14] = test system: CSNK1D
[15] = test system: CSNK1E
[16] = test system: CSNK1G1
[17] = test system: CSNK1G2
[18] = test system: CSNK1G3
[19] = test system: CSNK2A1
[20] = test system: CSNK2A2
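Further: KINOMEscan kinase panel screen.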

| Structure (SMILES) | %Inh [1] | %Inh [2] | %Inh [3] | %Inh [4] | %Inh [5] | %Inh [6] | %Inh [7] | %Inh [8] | %Inh [9] | %Inh [10] | %Inh [11] | %Inh [12] | %Inh [13] | %Inh [14] | %Inh [15] | %Inh [16] | %Inh [17] | %Inh [18] | %Inh [19] | %Inh [20] |
| --- | --- | --- | --- | --- | --- | --- | --- | --- | --- | --- | --- | --- | --- | --- | --- | --- | --- | --- | --- | --- |
| CNCc1ccc2nc(NC(=O)c3ccc(C(C)(C)C)cc3)cn2c1 | 23% | 5% | 0% | 0% | 87% | 22% | 0% | 3% | 2% | 42% | 0% | 0% | 2% | 11% | 3% | 9% | 0% | 87% | 42% | 4% |
| Cc1ccc(NC(=O)Nc2ccccc2)cc1-c1ccc(C(=O)Nc2ccncc2)cc1 [GSK1398471] | 11% | 0% | 0% | 93% | 20% | 0% | 7% | 14% | 0% | 84% | 2% | 0% | 0% | 13% | 24% | 11% | 13% | 29% | 6% | 7% |
| Cc1ccc(NC(=O)Nc2ccccc2F)cc1-c1ccc(C(=O)Nc2ccncc2)cc1 [GSK1398477] | 18% | 5% | 0% | 89% | 16% | 0% | 3% | 40% | 0% | 85% | 0% | 20% | 0% | 12% | 16% | 18% | 32% | 28% | 19% | 18% |
| Cc1ccc(-c2nc(Nc3ccncc3)c3ccccc3n2)s1 [GSK189015] | 14% | 22% | 0% | 42% | 35% | 0% | 0% | 28% | 0% | 4% | 0% | 13% | 24% | 33% | 22% | 14% | 12% | 35% | 27% | 30% |
| COC(=O)C(Cc1ccccc1)NC(=O)NC1CCN(c2ccnc(Nc3ccc(F)cc3)n2)C1 (stereo not drawn) [GSK1379714] | 1% | 86% | 14% | 6% | 5% | 0% | 0% | 13% | 35% | 1% | 0% | 2% | 5% | 7% | 7% | 0% | 13% | 11% | 0% | 14% |
| COc1ccc(-c2coc3ccc(-c4nnc(C)o4)cc23)cc1 | 51% | 0% | 13% | 16% | 3% | 22% | 0% | 27% | 7% | 9% | 0% | 0% | 0% | 0% | 0% | 4% | 1% | 0% | 0% | 15% |
| Cc1ccc(NC(=O)Nc2ccc(Cl)c(C(F)(F)F)c2)cc1-c1ccc(C(=O)Nc2ccncc2)cc1 [GSK1398470] | 6% | 0% | 0% | 90.6% | 14% | 3% | 0% | 24% | 0% | 30% | 0% | 9% | 22% | 7% | 7% | 11% | 24% | 21% | 21% | 0% |
| CNC(=O)c1ccc(C)c(-n2c(C)cc(OCc3ccc(F)cc3F)c(Br)c2=O)c1 | 0% | 0% | 0% | 0% | 11% | 0% | 0% | 0% | 0% | 0% | 0% | 0% | 4% | 0% | 6% | 0% | 0% | 25% | 0% | 0% |
| COc1cccc(C2=C(Nc3cc(Cl)c(O)c(Cl)c3)C(=O)NC2=O)c1 [SB-390767] | 0% | 100% | 0% | 7% | 46% | 0% | 14% | 15% | 0% | 0% | 0% | 5% | 0% | 13% | 24% | 100% | 0% | 25% | 0% | 0% |
| Cn1cnc2c(N)ncnc21 [SKF-97623] | 0% | 0% | 24% | 1% | 6% | 0% | 2% | 0% | 41% | 0% | 0% | 22% | 1% | 0% | 8% | 0% | 70% | 0% | 0% | 0% |
| O=C1NC(=O)C(c2ccc(Cl)cc2)=C1Nc1ccc(O)cc1 [SB-340867] | 0% | 0% | 0% | 0% | 51% | 65% | 0% | 29% | 0% | 0% | 0% | 2% | 0% | 0% | 0% | 0% | 0% | 32% | 0% | 0% |
| CC(=O)c1c(C)c2cnc(Nc3ccn(C)n3)nc2n(C2CCCC2)c1=O | 0% | 0% | 0% | 4% | 19% | 16% | 0% | 9% | 12% | 0% | 1% | 0% | 3% | 0% | 0% | 0% | 0% | 16% | 56% | 50% |
| CNc1cc(-c2ccc3c(N)n[nH]c3c2)nc(N)n1 [GSK2224810] | 0% | 0% | 84% | 9% | 90.2% | 80% | 18% | 89% | 5% | 3% | 4% | 0% | 8% | 9% | 12% | 7% | 0% | 28% | 19% | 22% |
| COc1ccc(Nc2nccc(NCCNC(=O)Nc3cc(C)ccc3C)n2)cc1 [GSK1379899] | 5% | 5% | 86% | 7% | 23% | 0% | 6% | 57% | 0% | 0% | 0% | 1% | 0% | 4% | 22% | 0% | 0% | 15% | 1% | 0% |
| Cl.Cl.Cl.N#Cc1ccc(CCNc2nccc(-c3cccc(CN4CCNCC4)c3)n2)cc1 [GSK2137462] | 0% | 0% | 0% | 82% | 17% | 23% | 0% | 15% | 0% | 8% | 15% | 2% | 0% | 23% | 55% | 13% | 0% | 14% | 20% | 30% |
| CC(=O)c1cccc(NC(=O)NC2CCN(c3ccnc(Nc4ccc(F)cc4)n3)C2)c1 (stereo not drawn) [GSK1379710] | 0% | 10% | 33% | 29% | 24% | 3% | 14% | 0% | 33% | 18% | 5% | 0% | 0% | 27% | 18% | 12% | 0% | 25% | 16% | 15% |
| COc1ccc2cc(-c3nc(-c4ccccc4C(C)C)[nH]c3-c3ccncc3)ccc2c1 [SB-660566] | 37% | 4% | 0% | 28% | 12% | 0% | 0% | 0% | 0% | 8% | 0% | 20% | 0% | 22% | 34% | 10% | 0% | 0% | 0% | 2% |
| CC(C)c1cc(-c2ccc3c(N)n[nH]c3c2)nc(N)n1 [GSK2250882] | 0% | 0% | 84% | 5% | 59% | 21% | 0% | 62% | 6% | 5% | 0% | 0% | 0% | 0% | 7% | 10% | 0% | 25% | 0% | 10% |
| CCn1c(-c2c(N)noc2C)nc2cnccc21 [SB-737856] | 0% | 0% | 0% | 22% | 26% | 0% | 0% | 13% | 0% | 14% | 0% | 18% | 0% | 13% | 11% | 8% | 0% | 9% | 0% | 0% |
| O=C(Nc1n[nH]c2nc(-c3ccco3)c(Br)cc12)C1CCN(Cc2ccccc2)C1.O=C(O)[C@H](O)[C@@H](O)C(=O)O (stereo not drawn) [SB-742034] | 85% | 16% | 0% | 0% | 0% | 0% | 0% | 7% | 0% | 10% | 11% | 8% | 21% | 28% | 0% | 4% | 32% | 0% | 22% | 37% |
| Cc1c(Cn2c(C)c(C)n3c(=O)cc(N4CCOCC4)nc23)cccc1C(F)(F)F [GSK2328680] | 0% | 0% | 8% | 19% | 22% | 0% | 6% | 21% | 14% | 0% | 0% | 10% | 0% | 24% | 20% | 0% | 0% | 21% | 2% | 5% |
